# Measurements from publication PMC7862700, “An all-to-all approach to the identification of sequence-specific readers for epigenetic DNA modifications on cytosine”.
# Tests used:
# Assay in all cases: DAPPL (digital affinity profiling via proximity ligation, sequencing); 10 mM Tris-HCl pH 7.5, 50 mM NaCl, 1 mM DTT, 4% glycerol, room temperature, 30 min; GST-TFs on glutathione beads, 16-mer random dsDNA library, 0.1% formaldehyde crosslink after washing; high values mean tight binding
# Conditions in all cases: protein: recombinant; tags: N-terminal GST; dsDNA, one strand shown
# ELK1 = biological target: T1, ELK1 (Homo sapiens, UniProt P19419 1-428)
# T1 sequence: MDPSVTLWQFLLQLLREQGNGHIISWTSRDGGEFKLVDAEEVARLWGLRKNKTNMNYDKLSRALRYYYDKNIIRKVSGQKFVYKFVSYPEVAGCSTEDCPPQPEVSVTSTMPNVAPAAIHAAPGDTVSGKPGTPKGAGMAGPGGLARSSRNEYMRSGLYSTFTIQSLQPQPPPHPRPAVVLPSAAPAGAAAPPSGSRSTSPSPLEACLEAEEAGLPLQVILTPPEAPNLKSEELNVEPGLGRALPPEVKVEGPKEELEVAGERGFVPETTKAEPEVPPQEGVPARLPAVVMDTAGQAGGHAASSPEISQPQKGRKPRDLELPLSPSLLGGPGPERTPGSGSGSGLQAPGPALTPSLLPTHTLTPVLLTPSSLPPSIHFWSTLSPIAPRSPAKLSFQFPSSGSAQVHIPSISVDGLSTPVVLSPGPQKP
# Method in brief: (§1)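 Sequencing on an Illumina NextSeq500 followed washing, crosslinking with 0.1% formaldehyde, proximity ligation (BsaI/T4 ligase, 1 h, 37 °C) and PCR amplification of pools that had been incubated for 30 min at room temperature with 200 nmole of a random double-stranded 16-mer DNA library in Tris/NaCl/DTT/glycerol buffer. Each pool held DNA-barcoded human transcription factors, expressed in yeast as GST fusions and captured on glutathione beads, plus a tag-only sample. Binding signal is a hexamer's read frequency for a factor divided by its frequency in the tag-only sample.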
# GABPA = biological target: T2, GABPA (Homo sapiens, UniProt Q06546 1-454)
# T2 sequence: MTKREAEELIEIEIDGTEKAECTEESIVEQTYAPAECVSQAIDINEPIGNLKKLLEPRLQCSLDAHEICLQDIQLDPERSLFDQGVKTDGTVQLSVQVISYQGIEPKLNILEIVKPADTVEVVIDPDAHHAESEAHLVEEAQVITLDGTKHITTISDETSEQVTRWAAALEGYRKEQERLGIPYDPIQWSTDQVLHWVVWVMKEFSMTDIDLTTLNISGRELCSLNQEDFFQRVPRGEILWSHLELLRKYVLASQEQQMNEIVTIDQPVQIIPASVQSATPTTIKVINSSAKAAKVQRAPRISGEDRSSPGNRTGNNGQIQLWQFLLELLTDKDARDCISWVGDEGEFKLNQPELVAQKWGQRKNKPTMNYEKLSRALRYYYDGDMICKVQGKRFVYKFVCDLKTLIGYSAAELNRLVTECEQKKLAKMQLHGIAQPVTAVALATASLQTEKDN
# Method in brief: as §1
# ERG = biological target: T3, ERG (Homo sapiens, UniProt P11308 1-479)
# T3 sequence: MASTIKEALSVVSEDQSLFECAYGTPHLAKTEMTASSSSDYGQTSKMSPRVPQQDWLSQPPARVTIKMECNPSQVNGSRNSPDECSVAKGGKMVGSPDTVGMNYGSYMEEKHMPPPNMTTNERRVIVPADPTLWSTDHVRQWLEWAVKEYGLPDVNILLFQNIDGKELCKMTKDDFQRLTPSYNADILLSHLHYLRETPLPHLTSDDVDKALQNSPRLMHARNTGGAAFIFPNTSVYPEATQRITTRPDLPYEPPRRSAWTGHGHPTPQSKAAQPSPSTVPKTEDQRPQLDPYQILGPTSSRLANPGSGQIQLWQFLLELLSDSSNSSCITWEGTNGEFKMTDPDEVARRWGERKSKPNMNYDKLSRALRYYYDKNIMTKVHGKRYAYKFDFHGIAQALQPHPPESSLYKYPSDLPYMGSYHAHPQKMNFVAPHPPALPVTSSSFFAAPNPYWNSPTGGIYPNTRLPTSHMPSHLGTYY
# Method in brief: as §1
# ELF1 = ELF1 (Homo sapiens, UniProt P32519 1-619)
# Sequence of ELF1 (P32519 whole entry): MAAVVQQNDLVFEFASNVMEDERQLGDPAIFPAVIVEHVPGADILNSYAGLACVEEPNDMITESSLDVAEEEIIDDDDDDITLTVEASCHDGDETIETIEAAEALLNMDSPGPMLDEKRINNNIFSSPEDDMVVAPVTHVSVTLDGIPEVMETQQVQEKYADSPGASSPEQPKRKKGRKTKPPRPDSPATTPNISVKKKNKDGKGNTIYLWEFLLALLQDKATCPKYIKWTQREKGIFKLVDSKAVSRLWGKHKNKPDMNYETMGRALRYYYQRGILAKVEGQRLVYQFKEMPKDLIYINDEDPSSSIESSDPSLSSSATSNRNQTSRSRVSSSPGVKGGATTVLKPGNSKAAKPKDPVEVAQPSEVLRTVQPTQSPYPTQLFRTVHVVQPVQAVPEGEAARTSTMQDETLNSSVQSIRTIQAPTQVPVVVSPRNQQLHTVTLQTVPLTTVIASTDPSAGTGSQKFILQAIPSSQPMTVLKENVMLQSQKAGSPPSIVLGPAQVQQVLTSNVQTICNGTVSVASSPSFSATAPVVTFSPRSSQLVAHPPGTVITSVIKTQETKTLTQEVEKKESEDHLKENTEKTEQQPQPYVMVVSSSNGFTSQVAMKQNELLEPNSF
# Method in brief: as §1
# SPIB = SPIB (Homo sapiens, UniProt Q01892 1-262)
# Sequence of SPIB (Q01892 whole entry): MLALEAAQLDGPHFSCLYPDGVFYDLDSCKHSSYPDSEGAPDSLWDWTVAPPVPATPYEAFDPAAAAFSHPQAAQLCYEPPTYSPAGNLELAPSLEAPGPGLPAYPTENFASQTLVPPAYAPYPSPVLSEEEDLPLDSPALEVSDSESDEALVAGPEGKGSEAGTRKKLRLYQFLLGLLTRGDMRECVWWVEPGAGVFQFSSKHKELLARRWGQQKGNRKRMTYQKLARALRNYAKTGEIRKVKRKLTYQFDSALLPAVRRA
# Method in brief: as §1
# FEV = biological target: T4, FEV (Homo sapiens, UniProt Q99581 1-238)
# T4 sequence: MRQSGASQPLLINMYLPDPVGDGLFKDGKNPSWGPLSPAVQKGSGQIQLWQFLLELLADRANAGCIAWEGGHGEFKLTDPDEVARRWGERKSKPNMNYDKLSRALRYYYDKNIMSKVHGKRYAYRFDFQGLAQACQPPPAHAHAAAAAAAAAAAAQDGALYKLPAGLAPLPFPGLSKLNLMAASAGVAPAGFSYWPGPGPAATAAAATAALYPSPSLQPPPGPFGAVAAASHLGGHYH
# Method in brief: as §1
# ETV5 = ETV5 (Homo sapiens, UniProt P41161 1-510)
# Sequence of ETV5 (P41161 whole entry): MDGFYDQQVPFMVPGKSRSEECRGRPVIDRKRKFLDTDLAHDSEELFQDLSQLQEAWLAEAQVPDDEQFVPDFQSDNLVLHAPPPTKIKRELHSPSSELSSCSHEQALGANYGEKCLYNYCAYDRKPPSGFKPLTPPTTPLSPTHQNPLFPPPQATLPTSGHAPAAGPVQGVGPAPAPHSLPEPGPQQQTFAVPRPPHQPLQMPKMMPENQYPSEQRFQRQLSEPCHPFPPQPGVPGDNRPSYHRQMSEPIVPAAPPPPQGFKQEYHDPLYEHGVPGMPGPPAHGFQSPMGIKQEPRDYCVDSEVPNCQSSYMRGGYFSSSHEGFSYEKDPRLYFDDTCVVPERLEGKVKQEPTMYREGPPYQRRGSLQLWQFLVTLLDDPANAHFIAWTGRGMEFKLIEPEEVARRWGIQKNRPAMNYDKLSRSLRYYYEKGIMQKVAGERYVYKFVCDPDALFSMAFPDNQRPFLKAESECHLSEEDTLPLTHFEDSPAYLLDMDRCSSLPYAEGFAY
# Method in brief: as §1
# ELF4 = ELF4 (Homo sapiens, UniProt Q99607 1-663)
# Sequence of ELF4 (Q99607 whole entry): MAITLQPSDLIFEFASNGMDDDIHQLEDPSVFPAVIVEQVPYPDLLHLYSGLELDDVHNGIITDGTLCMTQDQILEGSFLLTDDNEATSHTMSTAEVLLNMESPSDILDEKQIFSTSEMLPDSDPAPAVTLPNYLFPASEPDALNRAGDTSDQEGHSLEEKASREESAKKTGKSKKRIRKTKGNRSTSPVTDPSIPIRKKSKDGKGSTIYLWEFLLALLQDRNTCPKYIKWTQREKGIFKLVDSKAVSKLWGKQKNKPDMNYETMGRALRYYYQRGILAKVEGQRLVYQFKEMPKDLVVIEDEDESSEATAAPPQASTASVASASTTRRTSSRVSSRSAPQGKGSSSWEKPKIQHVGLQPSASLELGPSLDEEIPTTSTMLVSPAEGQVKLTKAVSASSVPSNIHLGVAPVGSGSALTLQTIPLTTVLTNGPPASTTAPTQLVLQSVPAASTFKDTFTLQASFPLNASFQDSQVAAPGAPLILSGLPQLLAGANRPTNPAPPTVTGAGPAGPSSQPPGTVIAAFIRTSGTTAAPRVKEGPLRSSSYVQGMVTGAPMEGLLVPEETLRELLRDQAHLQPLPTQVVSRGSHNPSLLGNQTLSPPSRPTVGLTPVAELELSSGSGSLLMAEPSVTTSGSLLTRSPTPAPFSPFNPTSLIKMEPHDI
# Method in brief: as §1
# ELK4 = biological target: T5, ELK4 (Homo sapiens, UniProt P28324-2 1-405)
# T5 sequence: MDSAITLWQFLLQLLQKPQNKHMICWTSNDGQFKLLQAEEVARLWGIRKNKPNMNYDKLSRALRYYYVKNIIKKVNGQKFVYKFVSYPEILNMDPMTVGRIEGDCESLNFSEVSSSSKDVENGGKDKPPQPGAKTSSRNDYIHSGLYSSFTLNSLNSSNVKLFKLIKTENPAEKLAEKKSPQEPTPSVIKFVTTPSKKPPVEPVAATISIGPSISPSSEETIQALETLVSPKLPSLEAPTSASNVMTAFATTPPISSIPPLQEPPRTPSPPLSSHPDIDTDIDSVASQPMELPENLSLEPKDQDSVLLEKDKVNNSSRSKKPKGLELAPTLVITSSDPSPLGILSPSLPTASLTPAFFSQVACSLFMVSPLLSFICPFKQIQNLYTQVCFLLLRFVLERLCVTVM
# Method in brief: as §1
# ETV2 = biological target: T6, ETV2 (Homo sapiens, UniProt O00321 1-342)
# T6 sequence: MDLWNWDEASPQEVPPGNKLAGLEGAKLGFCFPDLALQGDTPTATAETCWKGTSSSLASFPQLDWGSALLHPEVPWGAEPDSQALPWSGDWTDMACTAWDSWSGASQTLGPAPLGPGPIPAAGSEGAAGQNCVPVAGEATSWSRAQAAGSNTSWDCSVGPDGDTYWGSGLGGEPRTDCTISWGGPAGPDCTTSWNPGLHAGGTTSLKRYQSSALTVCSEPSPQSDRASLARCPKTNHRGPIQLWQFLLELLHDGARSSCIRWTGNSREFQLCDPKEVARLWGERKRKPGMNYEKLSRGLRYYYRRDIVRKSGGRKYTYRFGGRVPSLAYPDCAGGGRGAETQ
# Method in brief: as §1
# ETV1 = ETV1 (Homo sapiens, UniProt P50549 1-477)
# Sequence of ETV1 (P50549 whole entry): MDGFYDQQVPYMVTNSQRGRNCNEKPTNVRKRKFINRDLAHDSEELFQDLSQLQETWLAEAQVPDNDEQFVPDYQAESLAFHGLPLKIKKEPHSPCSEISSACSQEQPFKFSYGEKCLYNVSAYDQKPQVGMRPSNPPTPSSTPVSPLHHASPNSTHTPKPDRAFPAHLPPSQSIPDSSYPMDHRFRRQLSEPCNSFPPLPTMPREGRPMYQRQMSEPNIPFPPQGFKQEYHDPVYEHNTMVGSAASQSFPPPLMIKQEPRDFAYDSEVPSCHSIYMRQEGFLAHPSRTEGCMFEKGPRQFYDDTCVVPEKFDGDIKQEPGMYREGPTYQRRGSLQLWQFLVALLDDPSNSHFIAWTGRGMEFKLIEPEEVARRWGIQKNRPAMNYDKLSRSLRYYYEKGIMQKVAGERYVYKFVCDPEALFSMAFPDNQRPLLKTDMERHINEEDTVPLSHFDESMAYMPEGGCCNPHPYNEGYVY
# Method in brief: as §1
# ETV3L = biological target: T7, ETV3L (Homo sapiens, UniProt Q6ZN32 1-361)
# T7 sequence: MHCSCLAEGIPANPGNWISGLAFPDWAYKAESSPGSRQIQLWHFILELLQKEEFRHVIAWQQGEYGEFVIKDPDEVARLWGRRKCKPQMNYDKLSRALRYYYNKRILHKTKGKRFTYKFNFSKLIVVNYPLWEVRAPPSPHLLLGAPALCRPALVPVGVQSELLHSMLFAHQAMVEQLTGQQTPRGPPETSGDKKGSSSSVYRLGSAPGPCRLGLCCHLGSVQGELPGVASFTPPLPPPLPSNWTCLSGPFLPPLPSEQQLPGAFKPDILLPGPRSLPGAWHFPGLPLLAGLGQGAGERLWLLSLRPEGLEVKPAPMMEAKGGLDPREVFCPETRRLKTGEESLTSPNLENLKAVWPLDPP
# Method in brief: as §1
# ETS2 = biological target: T8, ETS2 (Homo sapiens, UniProt P15036 1-469)
# T8 sequence: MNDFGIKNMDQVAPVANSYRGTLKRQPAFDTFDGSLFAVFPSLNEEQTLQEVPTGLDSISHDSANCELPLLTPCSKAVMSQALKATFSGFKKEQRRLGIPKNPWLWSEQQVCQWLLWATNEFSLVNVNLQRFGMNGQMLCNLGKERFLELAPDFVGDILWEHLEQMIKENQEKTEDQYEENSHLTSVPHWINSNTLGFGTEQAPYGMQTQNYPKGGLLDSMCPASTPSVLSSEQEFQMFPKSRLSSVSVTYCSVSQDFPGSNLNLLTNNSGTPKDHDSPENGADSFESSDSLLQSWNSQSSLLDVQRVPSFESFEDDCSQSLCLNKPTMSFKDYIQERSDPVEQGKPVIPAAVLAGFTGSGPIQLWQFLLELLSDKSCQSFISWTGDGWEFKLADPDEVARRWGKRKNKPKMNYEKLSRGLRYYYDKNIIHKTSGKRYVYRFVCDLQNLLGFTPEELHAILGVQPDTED
# Method in brief: as §1
# ETV3 = biological target: T9, ETV3 (Homo sapiens, UniProt P41162-2 1-143)
# T9 sequence: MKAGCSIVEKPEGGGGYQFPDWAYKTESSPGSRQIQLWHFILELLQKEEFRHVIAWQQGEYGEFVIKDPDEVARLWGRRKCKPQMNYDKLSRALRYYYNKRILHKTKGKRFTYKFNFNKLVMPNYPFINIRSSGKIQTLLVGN
# Method in brief: as §1
# ETV6 = ETV6 (Homo sapiens, UniProt P41212 1-452)
# Sequence of ETV6 (P41212 whole entry): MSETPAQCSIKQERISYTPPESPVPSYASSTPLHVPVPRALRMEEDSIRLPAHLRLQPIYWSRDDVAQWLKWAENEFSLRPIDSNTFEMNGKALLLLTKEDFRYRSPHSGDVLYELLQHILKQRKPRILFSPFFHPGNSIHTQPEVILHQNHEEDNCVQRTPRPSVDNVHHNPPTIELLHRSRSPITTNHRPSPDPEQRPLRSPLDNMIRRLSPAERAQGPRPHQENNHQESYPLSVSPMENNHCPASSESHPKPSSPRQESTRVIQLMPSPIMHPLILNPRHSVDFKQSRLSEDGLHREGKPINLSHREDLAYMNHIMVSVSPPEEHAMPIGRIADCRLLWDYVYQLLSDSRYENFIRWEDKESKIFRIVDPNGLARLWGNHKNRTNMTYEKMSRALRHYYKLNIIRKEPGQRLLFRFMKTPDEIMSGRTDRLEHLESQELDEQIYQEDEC
# Method in brief: as §1
sequence,measurement,setting,value
CCCTGA,binding signal,ELK1,"1.18 fold enrichment (6-mer frequency, TF over GST control)"
same,binding signal,GABPA,"1.05 fold enrichment (6-mer frequency, TF over GST control)"
same,binding signal,ERG,"1.04 fold enrichment (6-mer frequency, TF over GST control)"
same,binding signal,ELF1,"1.06 fold enrichment (6-mer frequency, TF over GST control)"
same,binding signal,SPIB,"1.1 fold enrichment (6-mer frequency, TF over GST control)"
same,binding signal,FEV,"1.04 fold enrichment (6-mer frequency, TF over GST control)"
same,binding signal,ETV5,"1.07 fold enrichment (6-mer frequency, TF over GST control)"
same,binding signal,ELF4,"1.05 fold enrichment (6-mer frequency, TF over GST control)"
same,binding signal,ELK4,"1.1 fold enrichment (6-mer frequency, TF over GST control)"
same,binding signal,ETV2,"1.17 fold enrichment (6-mer frequency, TF over GST control)"
same,binding signal,ETV1,"1.09 fold enrichment (6-mer frequency, TF over GST control)"
same,binding signal,ETV3L,"1.04 fold enrichment (6-mer frequency, TF over GST control)"
same,binding signal,ETS2,"1.02 fold enrichment (6-mer frequency, TF over GST control)"
same,binding signal,ETV3,"1.01 fold enrichment (6-mer frequency, TF over GST control)"
same,binding signal,ETV6,"1.05 fold enrichment (6-mer frequency, TF over GST control)"
